# From PubChem BioAssay (EPA / NIEHS)
# Records with an inconclusive call do not appear. Activity calls are given as the source filed them. Rule for the calls: active = hit-call score of the fitted dose curve at least 0.9, where 1 is the maximum; inconclusive = response in the unintended direction; inactive = score below 0.9.
# Assays:
# [1] = molecular target: human Sirtuin 1 (SIRT1), SIRT1 (gene 23411) (UniProt Q96EB6); test: NVS_ENZ_hSIRT1: NovaScreen (NVS) Enzymatic Assay for human Sirtuin 1 (SIRT1) (AID 2283219)
# Procedure, shortened: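 Cell-free recombinant SIRT1 with a fluorescent substrate; substrate and product separated by electrophoretic mobility shift and read by fluorescence intensity, 1 h after dosing. Primary screen at 25 uM in duplicate; hits re-run in concentration-response up to 50 uM, relative to DMSO.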
# [2] = molecular target: sheep Cyclooxygenase-1 (Cox1), PTGS1 (gene 443551) (UniProt P05979); test: NVS_ENZ_oCOX1: NovaScreen (NVS) Enzymatic Assay for sheep Cyclooxygenase-1 (Cox1) (AID 2283239);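 note: actives reduce cyclooxygenase activity so potencies are for inhibitors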
# Procedure, shortened: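 Colorimetric enzyme readout using sheep seminal-vesicle cyclooxygenase-1, measured 0.66 h post-dosing. Single-concentration duplicates at 25 uM first, then concentration series for actives, with DMSO as baseline and plate controls.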
# [3] = molecular target: Adenosine receptor A1 (Bos taurus) (UniProt P28190); test: NVS_GPCR_bAdoR_NonSelective: NovaScreen (NVS) G Protein-Coupled Receptor Assay for bovine Adenosine Receptor (AdoR), Non-selective Binding (AID 2283244)
# Procedure, shortened: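 Cell-free binding with membranes from bovine striatum: radioligand displaced by test chemical, read after 1 h by filtration and scintillation. Single-point 25 uM duplicate primary, 50 uM top concentration in follow-up curves, DMSO baseline.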
# [4] = molecular target: human Sirtuin 2 (SIRT2), SIRT2 (gene 22933) (UniProt Q8IXJ6); test: NVS_ENZ_hSIRT2: NovaScreen (NVS) Enzymatic Assay for human Sirtuin 2 (SIRT2) (AID 2283217)
# Procedure, shortened: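 Single-point duplicate screen at 25 uM, then concentration-response (max 50 uM) for chemicals passing threshold. Enzyme activity of recombinant human SIRT2 measured after 1 hr by fluorescence with mobility-shift separation of product; DMSO baseline.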
# [5] = molecular target: human Rho Associated Coiled-coil Containing Protein Kinase 1 (ROCK1), ROCK1 (gene 6093) (UniProt Q13464); test: NVS_ENZ_hROCK1: NovaScreen (NVS) Enzymatic Assay for human Rho Associated Coiled-coil Containing Protein Kinase 1 (ROCK1) (AID 2283214)
# Procedure, shortened: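 Compounds first run in duplicate at 25 uM against recombinant human ROCK1, then followed in concentration series. Kinase activity was read 1 h post-dosing by fluorescence with mobility-shift separation, as signal loss relative to DMSO.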
# [6] = molecular target: human Vascular Endothelial Growth Factor Receptor 2 (VEGFR2), KDR (gene 3791) (UniProt P35968); test: NVS_ENZ_hVEGFR2: NovaScreen (NVS) Enzymatic Assay for human Vascular Endothelial Growth Factor Receptor 2 (VEGFR2) (AID 2283230)
# Procedure, shortened: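 Cell-free recombinant VEGFR2 kinase, fluorescent substrate with electrophoretic mobility-shift separation; read 1 h after dosing. Screened at 25 uM in duplicate, hits to concentration-response up to 50 uM; loss-of-signal versus DMSO.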
# [7] = molecular target: human SRC Proto-Oncogene, Non-receptor Tyrosine Kinase (SRC), SRC (gene 6714) (UniProt P12931); test: NVS_ENZ_hSRC: NovaScreen (NVS) Enzymatic Assay for human SRC Proto-Oncogene, Non-receptor Tyrosine Kinase (SRC) (AID 2283223)
# Procedure, shortened: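 Compounds passing 30% inhibition at 25 uM (duplicate) were titrated to a top concentration of 50 uM. Enzyme activity read by fluorescence with mobility-shift substrate/product separation after 1 h; DMSO baseline.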
# [8] = molecular target: human Sirtuin 3 (SIRT3), SIRT3 (gene 23410) (UniProt Q9NTG7); test: NVS_ENZ_hSIRT3: NovaScreen (NVS) Enzymatic Assay for human Sirtuin 3 (SIRT3) (AID 2283222)
# Procedure, shortened: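 Cell-free enzyme assay with recombinant protein and fluorescent substrate, product separated by electrophoretic mobility shift; read 1 hour after dosing. Screened in duplicate at 25 uM, then singleton concentration-response up to 50 uM; loss of signal versus DMSO.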
# [9] = tested on: bovine Angiotensin II Receptor Type 2 (AT2), gene 407157; test: NVS_GPCR_bAT2: NovaScreen (NVS) G Protein-Coupled Receptor Assay for bovine Angiotensin II Receptor Type 2 (AT2) (AID 2283240)
# Procedure, shortened: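 Radioligand displacement on bovine cerebellar membranes, 1 hour incubation, filter-based scintillation counting; loss of signal vs DMSO. Duplicate single-point screen at 25 uM, then concentration-response to 50 uM maximum.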
# [10] = molecular target: human Protein Tyrosine Phosphatase Receptor Type B (PTPRB), PTPRB (gene 5787) (UniProt P23467); test: NVS_ENZ_hPTPRB: NovaScreen (NVS) Enzymatic Assay for human Protein Tyrosine Phosphatase Receptor Type B (PTPRB) (AID 2283211)
# Procedure, shortened: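 Recombinant human PTPRB with a fluorescent substrate, product separated by electrophoretic mobility shift; read 1 h after dosing. Primary screen in duplicate at 25 uM; actives then retested in concentration series; loss of signal versus DMSO.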
# [11] = molecular target: human Protein Tyrosine Phosphatase Receptor Type F (PTPRF), PTPRF (gene 5792) (UniProt P10586); test: NVS_ENZ_hPTPRF: NovaScreen (NVS) Enzymatic Assay for human Protein Tyrosine Phosphatase Receptor Type F (PTPRF) (AID 2283213)
# Procedure, shortened: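 Cell-free fluorescence enzyme assay with recombinant protein and substrate; product separated by electrophoretic mobility shift. Read 1 h after dosing, single 25 uM duplicate screen, then concentration-response up to 50 uM; loss of signal vs DMSO.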
# [12] = molecular target: human Tropomyosin Receptor Kinase A (TRKA), NTRK1 (gene 4914) (UniProt P04629); test: NVS_ENZ_hTrkA: NovaScreen (NVS) Enzymatic Assay for human Tropomyosin Receptor Kinase A (TRKA) (AID 2283224)
# Procedure, shortened: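 Compounds were screened at 25 uM in duplicate, then concentration series to a 50 uM top for those meeting threshold (e.g. 30% inhibition). Enzyme was recombinant human TrkA, incubated 1 h. Product formation was quantified by fluorescence after mobility-shift separation.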
# [13] = molecular target: rabbit Imidazoline 2 Central (I2C), CKB (gene 100009085) (UniProt P00567); test: NVS_ENZ_rabI2C: NovaScreen (NVS) Enzymatic Assay for rabbit Imidazoline 2 Central (I2C) (AID 2283228)
# Procedure, shortened: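 Rabbit brain membranes, cell-free; readout by filter-based scintillation counting 1.5 hours after dosing, loss of signal vs DMSO. Initial duplicate test at 25 uM, then concentration-response with 50 uM top concentration.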
# [14] = molecular target: bovine Dopamine Receptor (DR), Non-selective Binding, DRD1 (gene 281125) (UniProt Q95136); test: NVS_GPCR_bDR_NonSelective: NovaScreen (NVS) G Protein-Coupled Receptor Assay for bovine Dopamine Receptor (DR), Non-selective Binding (AID 2283241)
# Procedure, shortened: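 Filter-based radioligand binding with bovine striatal membrane, incubated 1 h; DMSO as negative baseline. Initial duplicate single-point test at 25 uM preceded concentration series for actives.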
# [15] = molecular target: human Protein Tyrosine Phosphatase Non-receptor Type 6 (PTPN6), PTPN6 (gene 5777) (UniProt P29350); test: NVS_ENZ_hPTPN6: NovaScreen (NVS) Enzymatic Assay for human Protein Tyrosine Phosphatase Non-receptor Type 6 (PTPN6) (AID 2283210)
# Procedure, shortened: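 Recombinant human PTPN6 from SF9 cells, enzyme activity followed by fluorescence after mobility-shift separation of substrate and product at 1.33 h. Chemicals first tested at a single 25 uM in duplicate, then confirmed across concentration series; loss of signal relative to DMSO.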
# [16] = molecular target: sheep Cyclooxygenase-2 (Cox2), PTGS2 (gene 443460) (UniProt P79208); test: NVS_ENZ_oCOX2: NovaScreen (NVS) Enzymatic Assay for sheep Cyclooxygenase-2 (Cox2) (AID 2283231)
# Procedure, shortened: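 Compounds were first run at 25 uM in duplicate against tissue-extracted ovine COX-2; those passing a preset inhibition threshold went to singleton concentration-response testing with a 50 uM maximum. Read-out: absorbance at 0.66 hour.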
# human Protein Tyrosine Phosphatase Receptor Type B (PTPRB), PTPRB (gene 5787), sequence (P23467 whole entry, looked up): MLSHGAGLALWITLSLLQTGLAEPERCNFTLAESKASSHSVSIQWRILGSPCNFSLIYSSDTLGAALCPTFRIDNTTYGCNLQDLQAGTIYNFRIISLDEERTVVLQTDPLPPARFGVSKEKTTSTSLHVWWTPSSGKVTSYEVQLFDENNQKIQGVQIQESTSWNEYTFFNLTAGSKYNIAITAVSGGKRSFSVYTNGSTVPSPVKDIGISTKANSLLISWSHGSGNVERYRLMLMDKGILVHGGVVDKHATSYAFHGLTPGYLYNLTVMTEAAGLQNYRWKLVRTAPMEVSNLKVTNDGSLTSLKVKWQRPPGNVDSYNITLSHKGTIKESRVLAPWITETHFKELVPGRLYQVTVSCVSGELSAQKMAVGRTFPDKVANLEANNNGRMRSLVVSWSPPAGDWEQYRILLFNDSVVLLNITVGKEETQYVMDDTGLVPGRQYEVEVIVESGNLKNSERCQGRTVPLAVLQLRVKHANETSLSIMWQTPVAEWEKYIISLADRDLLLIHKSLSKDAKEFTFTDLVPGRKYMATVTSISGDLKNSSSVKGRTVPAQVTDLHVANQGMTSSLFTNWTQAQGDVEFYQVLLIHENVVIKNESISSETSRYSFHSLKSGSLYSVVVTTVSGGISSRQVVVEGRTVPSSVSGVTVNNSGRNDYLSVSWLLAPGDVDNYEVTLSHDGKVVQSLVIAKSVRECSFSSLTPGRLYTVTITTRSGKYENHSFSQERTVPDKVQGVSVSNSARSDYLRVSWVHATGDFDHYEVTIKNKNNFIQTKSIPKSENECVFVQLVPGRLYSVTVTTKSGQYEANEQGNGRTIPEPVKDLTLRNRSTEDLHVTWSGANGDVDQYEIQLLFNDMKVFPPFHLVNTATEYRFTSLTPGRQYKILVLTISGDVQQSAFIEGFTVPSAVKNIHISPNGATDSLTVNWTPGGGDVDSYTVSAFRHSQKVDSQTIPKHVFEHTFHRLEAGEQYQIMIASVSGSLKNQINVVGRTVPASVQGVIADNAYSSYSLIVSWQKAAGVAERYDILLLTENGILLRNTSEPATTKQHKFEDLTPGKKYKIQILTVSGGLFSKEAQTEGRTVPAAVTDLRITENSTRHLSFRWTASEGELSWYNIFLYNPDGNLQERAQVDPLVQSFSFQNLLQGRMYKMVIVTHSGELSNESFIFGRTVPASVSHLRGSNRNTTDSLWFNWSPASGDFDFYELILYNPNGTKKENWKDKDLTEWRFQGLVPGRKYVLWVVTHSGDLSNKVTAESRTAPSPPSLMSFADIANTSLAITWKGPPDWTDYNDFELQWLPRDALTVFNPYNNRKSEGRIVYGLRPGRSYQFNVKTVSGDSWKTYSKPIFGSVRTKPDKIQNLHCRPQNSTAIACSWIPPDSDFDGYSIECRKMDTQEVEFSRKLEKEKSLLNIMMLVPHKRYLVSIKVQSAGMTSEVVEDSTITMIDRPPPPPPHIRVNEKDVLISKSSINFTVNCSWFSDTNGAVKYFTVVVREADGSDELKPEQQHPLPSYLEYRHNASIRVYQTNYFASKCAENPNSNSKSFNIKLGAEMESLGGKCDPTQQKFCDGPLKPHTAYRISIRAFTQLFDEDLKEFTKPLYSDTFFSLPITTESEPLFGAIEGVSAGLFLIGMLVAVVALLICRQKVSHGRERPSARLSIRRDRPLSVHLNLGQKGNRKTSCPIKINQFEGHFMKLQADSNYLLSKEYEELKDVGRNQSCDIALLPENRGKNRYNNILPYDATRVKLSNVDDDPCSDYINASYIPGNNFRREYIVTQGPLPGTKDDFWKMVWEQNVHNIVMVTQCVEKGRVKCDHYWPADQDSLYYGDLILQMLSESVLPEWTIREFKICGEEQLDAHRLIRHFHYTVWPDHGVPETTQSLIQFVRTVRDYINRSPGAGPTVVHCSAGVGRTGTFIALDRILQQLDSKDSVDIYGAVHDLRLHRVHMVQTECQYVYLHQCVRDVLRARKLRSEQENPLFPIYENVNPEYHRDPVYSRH
# human Sirtuin 1 (SIRT1), SIRT1 (gene 23411), sequence (Q96EB6 whole entry, looked up): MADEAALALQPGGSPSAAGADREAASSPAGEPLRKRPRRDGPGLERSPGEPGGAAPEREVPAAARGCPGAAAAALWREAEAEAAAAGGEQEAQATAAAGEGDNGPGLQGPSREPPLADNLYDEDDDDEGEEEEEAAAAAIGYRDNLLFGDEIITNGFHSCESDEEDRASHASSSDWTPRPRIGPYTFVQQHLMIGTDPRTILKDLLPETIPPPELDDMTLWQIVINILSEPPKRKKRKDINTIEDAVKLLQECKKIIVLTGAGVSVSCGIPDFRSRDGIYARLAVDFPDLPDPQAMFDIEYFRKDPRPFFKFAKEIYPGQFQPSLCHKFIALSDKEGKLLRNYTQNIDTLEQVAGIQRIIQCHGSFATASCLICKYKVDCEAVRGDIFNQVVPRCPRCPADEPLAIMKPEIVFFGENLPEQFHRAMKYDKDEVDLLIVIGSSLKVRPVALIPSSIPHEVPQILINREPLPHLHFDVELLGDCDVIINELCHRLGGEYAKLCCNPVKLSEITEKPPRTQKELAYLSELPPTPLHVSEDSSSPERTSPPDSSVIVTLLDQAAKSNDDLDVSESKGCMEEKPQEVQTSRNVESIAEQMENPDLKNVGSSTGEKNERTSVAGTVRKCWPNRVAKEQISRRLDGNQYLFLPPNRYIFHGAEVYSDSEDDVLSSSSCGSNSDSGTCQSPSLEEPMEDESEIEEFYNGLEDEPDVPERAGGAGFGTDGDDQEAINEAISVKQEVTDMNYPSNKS
# human Sirtuin 2 (SIRT2), SIRT2 (gene 22933), sequence (Q8IXJ6 whole entry, looked up): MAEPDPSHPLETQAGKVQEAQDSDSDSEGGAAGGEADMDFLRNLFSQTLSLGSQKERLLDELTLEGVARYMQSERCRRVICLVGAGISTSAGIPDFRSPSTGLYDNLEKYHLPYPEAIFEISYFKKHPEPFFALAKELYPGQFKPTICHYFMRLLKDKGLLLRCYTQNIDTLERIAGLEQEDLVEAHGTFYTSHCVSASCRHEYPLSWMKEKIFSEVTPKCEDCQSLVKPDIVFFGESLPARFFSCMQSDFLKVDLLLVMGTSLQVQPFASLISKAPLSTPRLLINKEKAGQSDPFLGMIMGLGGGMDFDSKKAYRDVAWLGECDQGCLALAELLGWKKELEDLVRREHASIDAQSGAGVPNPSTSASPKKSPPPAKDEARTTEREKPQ
# human Vascular Endothelial Growth Factor Receptor 2 (VEGFR2), KDR (gene 3791), sequence (P35968 whole entry, looked up): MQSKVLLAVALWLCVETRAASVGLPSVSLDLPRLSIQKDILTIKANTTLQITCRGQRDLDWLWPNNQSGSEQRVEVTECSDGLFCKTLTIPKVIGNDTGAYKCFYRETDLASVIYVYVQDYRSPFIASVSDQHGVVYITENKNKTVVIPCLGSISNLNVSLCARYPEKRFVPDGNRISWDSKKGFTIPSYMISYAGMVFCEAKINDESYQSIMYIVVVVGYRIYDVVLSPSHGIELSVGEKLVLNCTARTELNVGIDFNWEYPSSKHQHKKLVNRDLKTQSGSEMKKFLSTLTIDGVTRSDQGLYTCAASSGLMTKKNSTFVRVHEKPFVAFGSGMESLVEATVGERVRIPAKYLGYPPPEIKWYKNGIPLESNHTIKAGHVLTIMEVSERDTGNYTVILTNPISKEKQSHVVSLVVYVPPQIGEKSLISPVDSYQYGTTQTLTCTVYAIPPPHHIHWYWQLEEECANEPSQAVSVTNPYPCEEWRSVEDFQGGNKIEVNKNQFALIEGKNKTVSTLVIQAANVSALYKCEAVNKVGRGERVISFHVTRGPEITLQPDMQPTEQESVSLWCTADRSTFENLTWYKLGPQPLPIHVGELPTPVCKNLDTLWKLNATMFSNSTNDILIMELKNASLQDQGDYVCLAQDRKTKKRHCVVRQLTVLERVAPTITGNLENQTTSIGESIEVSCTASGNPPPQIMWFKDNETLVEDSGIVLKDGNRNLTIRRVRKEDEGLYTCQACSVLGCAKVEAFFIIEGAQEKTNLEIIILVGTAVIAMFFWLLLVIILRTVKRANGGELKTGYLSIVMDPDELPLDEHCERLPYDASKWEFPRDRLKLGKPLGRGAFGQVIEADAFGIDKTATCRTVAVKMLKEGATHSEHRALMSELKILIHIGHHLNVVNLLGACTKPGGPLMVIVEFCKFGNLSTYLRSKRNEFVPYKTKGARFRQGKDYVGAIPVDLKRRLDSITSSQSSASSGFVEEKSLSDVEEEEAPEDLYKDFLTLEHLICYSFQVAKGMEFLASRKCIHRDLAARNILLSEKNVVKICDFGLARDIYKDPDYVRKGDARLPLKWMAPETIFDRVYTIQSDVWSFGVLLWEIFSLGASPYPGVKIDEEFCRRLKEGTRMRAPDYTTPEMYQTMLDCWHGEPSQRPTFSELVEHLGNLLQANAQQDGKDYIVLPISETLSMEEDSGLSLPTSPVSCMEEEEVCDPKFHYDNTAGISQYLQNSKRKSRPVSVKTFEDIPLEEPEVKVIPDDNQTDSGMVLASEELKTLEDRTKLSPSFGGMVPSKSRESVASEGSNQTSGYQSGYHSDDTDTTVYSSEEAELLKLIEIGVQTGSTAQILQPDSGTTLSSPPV
# human Sirtuin 3 (SIRT3), SIRT3 (gene 23410), sequence (Q9NTG7 whole entry, looked up): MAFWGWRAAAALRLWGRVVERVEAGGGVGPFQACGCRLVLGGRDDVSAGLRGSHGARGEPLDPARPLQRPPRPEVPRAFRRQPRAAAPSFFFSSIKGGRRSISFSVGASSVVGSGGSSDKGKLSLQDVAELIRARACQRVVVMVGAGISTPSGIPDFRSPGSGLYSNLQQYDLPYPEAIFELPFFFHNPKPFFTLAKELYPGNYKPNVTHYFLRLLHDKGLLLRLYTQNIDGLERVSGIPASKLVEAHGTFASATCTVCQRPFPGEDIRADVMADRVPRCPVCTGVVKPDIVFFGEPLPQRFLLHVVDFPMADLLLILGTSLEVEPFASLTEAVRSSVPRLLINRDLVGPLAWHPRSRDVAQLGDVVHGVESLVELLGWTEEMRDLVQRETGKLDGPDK
smiles,measurement,setting,value
O=c1c(-c2ccc(O)cc2)coc2cc(O)cc(O)c12,outcome,[1],inactive
same,outcome,[2],inactive
same,AC50,[3],18.9 µM (active)
CCCCCCCCN(C)CCCCCCCC,outcome,[4],inactive
OCCO,outcome,[5],inactive
same,outcome,[6],inactive
Cc1cccc2ccccc12,outcome,[7],inactive
O=C(Nc1ccc(Cl)cc1)Nc1ccc(Cl)c(Cl)c1,outcome,[8],inactive
same,outcome,[6],inactive
COc1ccc2cc(S(=O)(=O)N[C@H](CC(=O)N[C@H](Cc3ccc(CN4[C@H](C)CCC[C@@H]4C)cc3)C(=O)N(C)C(C)C)c3ccc4c(c3)OCO4)ccc2c1,outcome,[1],inactive
same,AC50,[9],37.5 µM (active)
Oc1ccc2ccccc2c1,outcome,[1],inactive
same,AC50,[2],5.35 µM (active)
CC(=O)N1CCN(c2ccc(OC[C@H]3CO[C@](Cn4ccnc4)(c4ccc(Cl)cc4Cl)O3)cc2)CC1,AC50,[4],6.46 µM (active)
same,outcome,[1],inactive
CC/C(=C(/CC)c1ccc(O)cc1)c1ccc(O)cc1,outcome,[10],inactive
same,outcome,[2],inactive
CN1C(=O)N(c2ccccc2Br)Cc2cnc(Nc3ccc4c(c3)OCC(CO)O4)nc21 (centres undefined),outcome,[11],inactive
same,outcome,[1],inactive
same,AC50,[7],0.00229 µM (active)
same,AC50,[12],0.493 µM (active)
O=C1c2ccccc2C(=O)N1CCc1noc(-c2ccc(CN3CCCCCC3)s2)n1,outcome,[4],inactive
same,outcome,[8],inactive
same,AC50,[13],7.93 µM (active)
same,outcome,[2],inactive
same,outcome,[9],inactive
same,AC50,[14],14.6 µM (active)
c1ccc(C[n+]2cccc3ccccc32)cc1,outcome,[15],inactive
same,AC50,[13],11.9 µM (active)
CC(C)(C)c1csc(-c2cc3cc(OCc4ccccc4CC(=O)O)ccc3o2)n1,outcome,[4],inactive
NC(=O)c1nc(-c2cccc(-c3cc(F)ccc3OCC(F)(F)C(F)(F)F)c2)n[nH]1,outcome,[4],inactive
same,outcome,[8],inactive
O=C(O)Cn1c(=O)n(Cc2ccc(Br)cc2F)c(=O)c2ccc(Cl)cc21,outcome,[4],inactive
same,outcome,[9],inactive
CCCCCCCCCC(=O)O,outcome,[10],inactive
same,outcome,[1],inactive
same,outcome,[12],inactive
same,outcome,[3],inactive
COc1cc(C(=O)NC2CCN(C)CC2)ccc1Nc1ncc2c(n1)N(C1CCCC1)CC(F)(F)C(=O)N2C,outcome,[5],inactive
same,outcome,[4],inactive
same,outcome,[6],inactive
same,AC50,[16],15.2 µM (active)
same,AC50,[9],14 µM (active)
same,AC50,[14],11.2 µM (active)
Cc1occc1C(=O)Nc1ccc(C(=O)N2CCC(F)(F)/C(=C\C(=O)N3CCC(N4CCCCC4)CC3)c3ccccc32)cc1,outcome,[8],inactive
same,AC50,[9],3.76 µM (active)
Clc1cc(Cl)c2c(c1)N=C1CCCCCN1C2,outcome,[10],inactive
same,outcome,[11],inactive
same,AC50,[13],6.89 µM (active)
